# An excerpt weighted towards active compounds, which were near 3.4% of everything screened.
# MEKK2wt PB1 HTS = raises or lowers MEK5 binding to wildtype human MEKK2 PB1 domain | Q9Y2U5 | bead flow cytometry, Alexa488-MEK5 binding to MEKK2 WT; actives lie on both sides | binding response (% of control), % at 10 µM | 1.1% of 290,000 active | AID 1531; in the data active = binding response below about 67% or above about 130%
# TMEM16A inh = inhibitors of mouse TMEM16A calcium-activated chloride channel. HEK293 TMEM16A/YFP iodide influx fluorescence, ionomycin. normalized B-score (activity score, 25-100; higher = stronger inhibition) at 10 µM. 1.2% of 310,000 active;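 active = ratio plate-corrected score three or more library SD toward inhibition, starting fluorescence score within five deviations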;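 also: score derived from kinetic fluorescence span divided by baseline fluorescence per well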
# Target sequence (Q8BHY3 whole entry, looked up): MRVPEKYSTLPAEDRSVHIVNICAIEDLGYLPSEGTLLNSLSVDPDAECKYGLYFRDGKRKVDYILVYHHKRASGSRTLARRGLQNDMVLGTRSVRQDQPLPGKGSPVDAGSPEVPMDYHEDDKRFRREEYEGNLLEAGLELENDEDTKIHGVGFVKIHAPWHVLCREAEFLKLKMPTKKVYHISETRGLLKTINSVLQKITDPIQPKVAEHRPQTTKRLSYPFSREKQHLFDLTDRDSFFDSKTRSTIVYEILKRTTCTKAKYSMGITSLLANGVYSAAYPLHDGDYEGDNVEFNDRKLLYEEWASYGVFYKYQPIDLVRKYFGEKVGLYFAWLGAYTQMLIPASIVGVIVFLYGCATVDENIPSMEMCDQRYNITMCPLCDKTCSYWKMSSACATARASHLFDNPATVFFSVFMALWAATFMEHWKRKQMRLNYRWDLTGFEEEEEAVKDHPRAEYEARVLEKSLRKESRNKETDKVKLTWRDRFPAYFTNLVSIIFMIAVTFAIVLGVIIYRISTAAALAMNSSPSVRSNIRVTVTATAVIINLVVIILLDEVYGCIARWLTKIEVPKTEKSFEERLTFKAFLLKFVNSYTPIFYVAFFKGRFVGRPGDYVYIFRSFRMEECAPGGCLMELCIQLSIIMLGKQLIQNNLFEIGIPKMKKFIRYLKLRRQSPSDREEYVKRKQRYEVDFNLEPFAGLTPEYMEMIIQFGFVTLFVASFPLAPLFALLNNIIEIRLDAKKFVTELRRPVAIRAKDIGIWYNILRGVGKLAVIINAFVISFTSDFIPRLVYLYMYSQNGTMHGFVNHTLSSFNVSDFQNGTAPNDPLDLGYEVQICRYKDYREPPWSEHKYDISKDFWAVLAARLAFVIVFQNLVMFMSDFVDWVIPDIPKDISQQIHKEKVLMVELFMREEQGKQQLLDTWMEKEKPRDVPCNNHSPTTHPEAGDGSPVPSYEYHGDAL
# ANO1 activ = activators or potentiators of mouse TMEM16A chloride channel. Q8BHY3. HEK293 TMEM16A/YFP-H148Q/I152L, iodide quench fluorescence; stronger effect = lower value. B-score at 10 µM. 0.3% of 340,000 active. AID 623877;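 active = fluorescence-ratio B-score plate-corrected deviation score at least 3 library SD below zero, with starting fluorescence score within 5 deviations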;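 also: channel opened by trigger with iodide after compound preincubation; score built on the fluorescence ratio of max minus min over baseline; more negative score means more quench and so TMEM16A activation or potentiation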
# MEKK3 PB1 HTS = raises or lowers MEK5 binding to the human MEKK3 PB1 domain | bead-based flow cytometry, Alexa488-MEK5 binding to MEKK3; actives lie on both sides; 0 = blocked by unlabeled MEK5, 100 = vehicle | 1.4% of 290,000 active | AID 1529 | Q99759 | binding response (% of control), % at 10 µM;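 active = binding response more than 3 SD above or below the average of its plate-row segment, actives on both sides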;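 also: Alexa488 bead fluorescence after subtracting the streptavidin-only scavenger bead signal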
# MEKK2mut PB1 HTS = signal of MEK5 binding to mutant human MEKK2 PB1 domain; bead flow cytometry, Alexa488-MEK5 binding to MEKK2 mutant; percent response, % at 10 µM; 0.35% of 290,000 active; AID 1530; in the data active = percent response above about 24%, passing the limit was not always enough
# NTR1 ag = agonists of human neurotensin receptor NTR1. P30989. NTR1-U2OS beta-arrestin-GFP spot imaging, agonist mode. activation, % at 20 µM. 0.17% of 330,000 active. AID 493036;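 active = activation at or above 40% of the spot to cytoplasm intensity ratio, with at least 20 cells analyzed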;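 also: 0% = DMSO without peptide and 100% = 100 nM NTR1 peptide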
# TMEM16A reconf = TMEM16A (mouse) chloride channel inhibition, re-confirmation. shares compounds with TMEM16A inh. HEK293 TMEM16A/YFP-H148Q, iodide quench fluorescence; ionomycin added to raise cell calcium. inhibition, % at 10 µM. 39% of 2,300 active;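 active = mean duplicate percent inhibition, scaled so buffer wells are 0 and the reference blocker 100, over three buffer SD above buffer mean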
# TMEM16A Ca cntr = calcium mobilization counter-screen hit for TMEM16A inhibitor series. shares compounds with TMEM16A inh. TMEM16A/YFP HEK293, Fluo4 calcium mobilization. calcium response (% of ionomycin), % at 10 µM. 2% of 2,300 active. AID 652231;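 active = duplicate-averaged calcium signal over 20% of the ionomycin maximum, relative to buffer baseline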;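 also: each well's signal is peak minus trough fluorescence divided by its pre-addition baseline; 0% = buffer wells and 100% = ionomycin wells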
# Parental YFP cnt = acts in parental YFP-HEK293 cells lacking TMEM16A, counter-screen | YFP ratio F(max-min)/F0 at 10 µM | iodide YFP quench, ionomycin | 2,300 tested, under 10 active | shares compounds with TMEM16A inh;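 active = yellow fluorescent protein signal ratio exceeding the buffer control mean by over 5 SD of those controls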;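 also: ratio is mean of duplicate wells from kinetic YFP trace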
# ClC-1 inh = rat ClC-1 inhibition, TMEM16A specificity screen; shares compounds with TMEM16A inh; CHO ClC-1-YFP, iodide influx fluorescence quench; iodide control reads 0, buffer control 100; ratio percent, % at 10 µM; 2,300 tested, under 10 active; AID 652236;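 active = duplicate-mean ratio percent above the mean of iodide-only control wells, which defines zero, plus 5 of their SD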;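 also: higher percent means stronger block of ClC-1 iodide influx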
# The depositor's hits bear a star; i = inactive; / = no result shown.
SMILES,MEKK2wt PB1 HTS,TMEM16A inh,ANO1 activ,MEKK3 PB1 HTS,MEKK2mut PB1 HTS,NTR1 ag,TMEM16A reconf,TMEM16A Ca cntr,Parental YFP cnt,ClC-1 inh
CCN(CC)S(=O)(=O)c1ccc(-c2nnc(SCC(=O)Nc3cc(OC)cc(OC)c3)o2)cc1,99.0,100*,i,104.0,1.0,2.7,i,i,-1.37,4.5
O=C(CNC(=O)c1ccc(Br)cc1)NC1=NCCS1,94.0,25*,i,93.0,-12.0,-0.3,i,i,-1.17,-5.0
Cc1cc(Cl)c(S(=O)(=O)N2CCCCCC2)cc1OCC(=O)NC1CCCCC1,95.0,100*,i,102.0,-2.0,2.8,24.0%*,i,-1.13,-16.0
Cc1cc(C)n(CCNc2nc3nonc3nc2N2CCCCC2)n1,89.0,i,i,88.0,-11.0,-0.5,/,/,/,/
CCN(C(=O)COC(=O)/C=C/c1c(C)nn(-c2ccccc2)c1C)c1c(N)n(Cc2ccccc2)c(=O)[nH]c1=O,/,/,i,/,/,/,/,/,/,/
COCC(=O)NCCSc1c(C)[nH]c2ccccc12,111.0,100*,i,110.0,14.0,0.4,i,i,-0.923,-7.0
CN(C)S(=O)(=O)n1cc(/C=C(\NC(=O)c2ccccc2F)C(=O)NCCCN2CCOCC2)c2ccccc21,102.0,i,i,100.0,-2.0,0.8,/,/,/,/
Cc1nc(-c2ccc(Cl)cc2)sc1C1(C)CC(c2ccc(Cl)cc2)=NO1 (stereo unspecified),100.0,25*,i,103.0,-4.0,-5.0,i,i,-0.934,0.0
Cc1ccc(N(CC(=O)N2CCCC2)S(C)(=O)=O)c(C)c1,110.0,i,i,104.0,4.0,-0.7,/,/,/,/
O=C(NC(NC(=S)Nc1ccc(Cl)c(Cl)c1)C(Cl)(Cl)Cl)c1ccco1 (stereo unspecified),101.0,100*,i,107.0,2.0,5.8,35.5%*,i,-0.878,-21.0
O=C(COC(=O)c1ccc(Sc2ccccc2)c([N+](=O)[O-])c1)NC1CCS(=O)(=O)C1 (stereo unspecified),100.0,i,i,101.0,3.0,-0.9,/,/,/,/
COc1ccc(/C=C/C(=O)C2C(=O)C=C(C)OC2=O)cc1O (stereo unspecified),111.0,i,i,106.0,12.0,1.9,/,/,/,/
O=C(O)c1cc(-c2ccccc2)n(-c2ccccc2)n1,107.0,i,i,103.0,2.0,1.5,/,/,/,/
COc1ccc(Cn2c(CCC(=O)Nc3ccc(CC#N)cc3)nc3cccnc32)cc1,99.0,25*,i,102.0,1.0,-0.6,i,i,-1.07,-6.0
Cc1cc2c(NCCc3ccccc3)ncnc2s1,96.0,25*,i,98.0,1.0,-0.1,23.5%*,i,-1.15,-14.5
CCOC(=O)c1sc2nccc(N(C)C)c2c1N=CNOCc1c(F)cccc1Cl,89.0,100*,i,96.0,0.0,8.3,i,i,-0.946,-4.0
CC(=Nc1cccc(C)c1)c1sc2ccccc2c1O,82.0,i,i,92.0,-7.0,0.4,i,i,-0.93,-9.5
O=C(Nc1ccsc1C(=O)O)c1cccc(Oc2ccccc2)c1,104.0,100*,i,99.0,4.0,-1.4,52.0%*,i,-1.02,-8.5
COC(=O)c1ccc(-n2c(C)cc(C(=O)CSc3ccc(NC(C)=O)cc3)c2C)cc1,105.0,25*,i,97.0,1.0,4.2,24.0%*,i,-1.14,-4.0
